What all share (assay): NCI-60 one-dose screen, 48 h (100 = growth as untreated, 0 = no growth, -100 = all killed)
Conditions in all cases: 10 µM unless noted

Assay [1] relates to OVCAR-8 ovarian.
Assay [2] concerns OVCAR-5 ovarian.
Assay [3] deals with OVCAR-4 ovarian.
Assay [4] has as its system SK-OV-3 ovarian.
Assay [5] relates to IGROV1 ovarian.
Assay [6] deals with OVCAR-3 ovarian.
The test system of assay [7] is NCI/ADR-RES ovarian.
For assay [8], the system named is T-47D breast.
Assay [9] relates to BT-549 breast.
Assay [10] concerns MDA-MB-435 melanoma.
Assay [11] concerns SW-620 colon.
In assay [12] the test system is MCF7 breast.
Assay [13] deals with HCT-116 colon.
The test system of assay [14] is HCC-2998 colon.
Assay [15] deals with KM12 colon.
In assay [16] the test system is HS 578T breast.

Eleven compounds from PubChem BioAssay (NCI) can be followed below.

The structures appear in SMILES notation. Compounds without any hit were thinned out: in the full panel of roughly 83,000, 20% have a hit.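 How to read the values: 0–100, growth inhibition (40 = 60% inhibited); 0, no net growth; -100 to 0, cell death (-40 = 40% of starting cells died; -100 = all dead).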 Values without a mark were called inactive. Activity calls are given as the source filed them. How the source made its calls: active means growth percent below 10; inactive means the rest.

Take `Clc1ccc(-n2cnc3c(Cl)ncnc32)cc1Cl`: the growth in assay [1] is 88%; in [2], 82.5%; in assay [3] it was 103%; in assay [4], 99.8%; in assay [5], 54.6%; in assay [6], 98.9%. Further, the growth in assay [7] was 107%; in assay [8], 82.2%; in assay [9] it was 90.3%; in assay [10], 99.3%; in [11] it was 78.6%; in assay [12], 89.8%. Further, the values for the growth in [13], in [14] and in assay [15] were 61.1%, -75% (active) and 95%, respectively.
`CCOC(=O)c1cc(-c2cccnc2)nc2c(Cl)cc(Cl)cc12`: the growth is 104% in assay [1]; 92% in [2]; 89.9% in assay [3]; 91.2% in [4]; 80% in [6]; 95% in assay [16]. Also, the growth in assay [7] is 94%; in assay [8], 85.3%; in assay [9], 109%; in [10], 95%; in assay [11], 103%; in [12], 90.5%. Besides, the growth in [13] was 56.4%; in assay [14], 98.1%; in assay [15] it was 102%.
For the compound `CSc1ncc2ncn(C3OC(CO)C(O)C3O)c2n1` (configuration not stated), the growth in assay [1] was 138%; in [2] it was 156%; in [3], 101%; in assay [4] it was 104%; in assay [16], 95.2%; in assay [7], 143%. The growth in [8] is 101%; in [9], 118%; in assay [10], 104%; in [11] it was 96.5%; in [12], 122%; in assay [13] it was 102%. Moreover, the growth in [14] was 124%; in [15] it was 113%.
In the case of `CC12CCC3C(CCC4CC(=O)/C(=C\O)CC43C)C1CCC(=O)O2` (configuration not stated), the growth in assay [1] was 101%; in assay [2], 95.7%; in assay [3], 112%; in assay [4], 128%; in assay [5], 95.1%; in assay [6] it was 114%. For the same compound, the growth in [7] is 96.1%; in [8] it was 117%; in assay [9] it was 112%; in [10], 110%; in assay [11], 110%; in assay [12] it was 102%. Further, the growth is 100% in assay [13], 101% in [14] and 115% in assay [15].
For the compound `COc1cc(/C=C2\COc3ccc(O)cc3C2=O)cc(OC)c1`, the growth in assay [1] is 40.4%; in assay [2], 73.7%; in [3] it was 93.4%; in assay [4], 91.7%; in [5], 73.2%; in assay [6], 37.1%. Also, the growth was 65.8% in assay [7]; 60.3% in assay [8]; 66.1% in assay [9]; 20.1% in [10]; 2.07% (active) in assay [11]; 8.22% (active) in assay [12]. Also, the results for the growth in assay [13], in assay [14] and in [15] were 0.249% (active), 109% and 17.4%, respectively.
Turning to `COc1ccc2nc3cc(Cl)ccc3c(Nc3cc(C(C)C)c(O)cc3C)c2c1`, the growth was 50.4% in [1]; 68.7% in [2]; 30.2% in assay [3]; 63.3% in [4]; 65.5% in assay [16]; 38% in assay [7]. The growth is 13.9% in [8]; 57% in assay [9]; 30.8% in assay [10]; 21.8% in assay [11]; 15.5% in [12]; 1.48% (active) in assay [13]. Also, the growth in assay [14] is 37.5%; in assay [15], 8.35% (active).
With `CC(C)C/C(=N\NC(=O)c1ccncc1)c1cc(Cl)ccc1O`, the growth in assay [1] was 11.7%; in assay [2], 37.3%; in assay [3], 14.5%; in assay [4], 24.5%; in [5], 9.3% (active); in assay [6], 11.1%. For the same compound, the growth in assay [7] was 5.17% (active); in [8], 25.1%; in assay [9], -1.24% (active); in assay [10], 32.4%; in assay [11], 31.1%; in [12], 5.38% (active). Besides, the growth was 0.442% (active) in [13], 28.1% in assay [14] and 25.8% in assay [15].
For `c1cnc2ccc3ncccc3c2c1`, the growth in assay [1] was 95.4%; in assay [2], 164%; in [3], 110%; in assay [4], 106%; in assay [6], 103%; in [16], 109%. The growth was 128% in assay [7]; 116% in assay [8]; 108% in [9]; 129% in [10]; 100% in assay [11]; 92% in assay [12]. Further, the values for the growth in assay [13], in assay [14] and in assay [15] were 95.7%, 124% and 110%, respectively.
With `CCOC(=O)C1=NN(c2ccc(Cl)cc2)C2C3N(c4ccc(Cl)cc4)N=C(C(=O)OCC)N3c3ccccc3N12` (configuration not stated), the growth is 101% in assay [1]; 101% in assay [2]; 92.4% in assay [3]; 115% in assay [4]; 76.7% in assay [5]; 120% in [16]. Further, the growth in [7] is 101%; in [8] it was 102%; in [9], 123%; in assay [10], 100%; in assay [11] it was 110%; in assay [12], 85.7%. The growth in [13] is 87.9%; in [14] it was 97.5%; in assay [15], 103%.
With `OC(Cc1cccnc1)c1ccccc1` (configuration not stated), the growth was 96.5% in [1]; 92.8% in [2]; 107% in assay [3]; 112% in assay [4]; 114% in [5]; 112% in assay [16]. Further, the growth is 107% in assay [7]; 112% in [8]; 107% in assay [9]; 110% in [10]; 100% in [11]; 104% in assay [12]. The growth in assay [13] and in assay [14] was 107% in each case.
On to `CCOC(=O)c1ccccc1OC(=O)NNc1ccccc1`, for which the growth in assay [1] was 71.3%; in [2] it was 83.7%; in [3], 63.6%; in [4] it was 93.7%; in assay [5], 60.4%; in [6], 77.7%. Also, the growth in assay [7] was 58.1%; in [8], 57.3%; in [9], 48.3%; in assay [10], 50%; in assay [11], 45.6%; in assay [12], 50.3%. Further, the growth in [13] is 70.8%; in assay [14] it was 40%; in assay [15], 55%.
